Results published in the supplement of paper PMC13380429.

Test system: Vero E6 infected with SARS-CoV-2
Assay: inhibition of SARS-CoV-2 cytopathic effect; higher = more antiviral protection, active = above 15
Settings: 48 h

Measured: inhibition of SARS-CoV-2 cytopathic effect

CC(=O)OC[C@H](N)C(=O)O [O-acetyl-L-serine]
inactive: 1 nM 0.15% | 8.33 nM 1.11% | 100 nM 1.58% | 833.33 nM 1.65% | 10000 nM -0.72%

CCN1CCN(c2cc3c(cc2F)c(=O)c(C(=O)O)cn3C2CC2)CC1 [enrofloxacin]
inactive: 1 nM 2.85% | 8.33 nM 4.7% | 100 nM 2.54% | 833.33 nM 2.88% | 10000 nM 5.39%

Cn1cnc2c1c(=O)[nH]c(=O)n2C [theobromine]
inactive: 1 nM -1.8% | 8.33 nM 1.86% | 100 nM 1.32% | 833.33 nM 1.3% | 10000 nM -1.36%

Cc1ccc(-c2cn3c4c(sc3n2)CCCC4)cc1 [pifithrin-cyclic]
inactive: 1 nM -1.71% | 8.33 nM -2.91% | 100 nM 1.98% | 833.33 nM 0.25% | 10000 nM 0.74%

CCOc1cc(N2CCC(O)CC2)ccc1Nc1ncc2c(n1)N(C)c1ccccc1C(=O)N2C
inactive: 1 nM 1.68% | 8.33 nM 1.49% | 100 nM 1.28% | 833.33 nM -1.36% | 10000 nM -1.31%

O=C(Nc1cc(Cl)cc(Cl)c1O)c1c(O)c(Cl)cc(Cl)c1Cl [oxyclozanide]
inactive: 1 nM -1.81% | 8.33 nM -0.46% | 100 nM 0.71% | 833.33 nM -1.33% | 10000 nM -1.62%

O=C(Nc1ccc(F)cc1)N1CCc2ccccc2[C@@H]1c1ccc(C(F)(F)F)cc1
inactive: 1 nM 0.09% | 8.33 nM -1.41% | 100 nM -0.59% | 833.33 nM -1.97% | 10000 nM -1.53%
